According to PubChem BioAssay AID488857 (Sanford-Burnham Center for Chemical Genomics, 2010):
The campaign covered roughly 1,400 compounds. About 560 (40%) were called active. The set was probably picked from earlier hits. Some of the results follow. Unmarked numbers belong to inactive results.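 How the source made its calls: active means mean inhibition over duplicate tests at 10 µM above 50%; inactive means the rest.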

Experiment: ASC/caspase-1 reporter retest in S. cerevisiae at one dose, specificity check for NALP1 project (AID 488857)
Details: S. cerevisiae ASC/Caspase-1, beta-galactosidase luminescence, 24 h; at 10 µM; active compounds read high
For `Cc1cc(C)n(C(C[N+](=O)[O-])c2ccc(Cl)cc2)n1` (configuration not stated), the inhibition was 99.2% (active). For `O=[N+]([O-])c1cc(C(F)(F)F)ccc1NCCc1c[nH]c2ccc(O)cc12`, the inhibition was 70.5% (active). In the case of `CC(C)C(NC(=O)CN1C(=O)c2ccccc2S1(=O)=O)C(C)C`, the inhibition is reported as 33.5%. `O=C(O)C1C2C=CC(C2)C1C(=O)NCc1ccc(Cl)c(Cl)c1` (configuration not stated) showed an inhibition of 45.9%. With `FC(F)Oc1ccc(/C=N/c2c(-c3ccc(OC(F)F)cc3)nc3n2CCS3)cc1` the inhibition was 47.1%. For `COc1ccc(NC(=S)SC)cc1OC`, the inhibition was 60.2% (active). `COc1ccc(-c2nc3c(c(=O)[nH]c(=O)n3Cc3ccccc3)n2C)cc1` gave an inhibition of 41%. Compound `COc1ccc(NC(=O)c2ccc(C)cc2)c(OC)c1` has an inhibition of 36.7%. In the case of `CCCc1cc(C(=O)Nc2c(C)n(C)n(-c3ccccc3)c2=O)no1`, the inhibition is reported as 16.9%. `O=C(C(Cc1ccccc1)n1cccc1)N1CCN(c2ccccc2)CC1` (configuration not stated) gave an inhibition of 49.2%. With `C/C(=C(\C#N)C(=O)NCc1ccccc1)N(C)C` the inhibition was 34.8%. With `CCOC(=O)COc1ccccc1/C=C\[N+](=O)[O-]` the inhibition was 101% (active). In the case of `O=c1c(O)c(-c2cccs2)oc2ccccc12`, the inhibition is reported as 91% (active). With `C/C(=N\NC(=O)Cc1csc(N2CCOCC2)n1)c1ccccc1` the inhibition was 29.2%. With `O=C(NC1CCCCC1)c1noc2c1CCCCC2` the inhibition was 71.2% (active). With `COc1cc(-c2nc(C(F)(F)F)c(OC)o2)cc(OC)c1OC` the inhibition was 44.9%. For `COC(=O)COc1ccc(S(=O)(=O)NCCC2=CCCCC2)cc1Cl`, the inhibition was 40.1%. For `COCCN=C1Sc2nc3ccc(C)cc3cc2CN1Cc1ccco1`, the inhibition was 57.1% (active). With `CCc1cccc(CC)c1NC(=S)NCCc1c(C)[nH]c2ccccc12` the inhibition was 50.6% (active). With `O=C(CCNC(=O)c1ccccc1Cl)Nc1ccc2c(c1)OCO2` the inhibition was 34.6%. With `CNc1nc(SCc2ccc(C)cc2)nc2c1CCCC2` the inhibition was 98.4% (active). With `COc1ccc(CNCC(O)(c2ccccc2)c2ccc(Cl)cc2)cc1` (configuration not stated) the inhibition was 60% (active). Work on `Fc1ccc(Nc2nc(Oc3ccccc3F)nc(N3CCCC3)n2)cc1` yielded an inhibition of 41.3%. For `O=C(Nc1ccc(C#Cc2ccccc2)cc1)C1CC1`, the inhibition was 73.2% (active). With `CCCCCCCCCCCCCCCC[n+]1cccc2ccccc21` the inhibition was 93.7% (active). With `CCCCNC(=O)C(=O)N/N=C/c1cccc(Br)c1` the inhibition was 37.1%. For `CC(C)(C)c1cc(C(=O)O)n[nH]1`, the inhibition was -9.25%. With `c1ccc2cc(CSCc3nc4ccccc4[nH]3)ccc2c1` the inhibition was 71.4% (active). In the case of `O=C(c1ccc(Br)s1)N1CCN(C/C=C/c2ccccc2)CC1`, the inhibition is reported as 55.4% (active). In the case of `N#Cc1ccc(Oc2nc(Nc3ccc(F)cc3)nc(N3CCCC3)n2)cc1`, the inhibition is reported as 37.5%. With `CCOC(=O)C(=O)NNc1ccc(Cl)cc1` the inhibition was 42.9%. `O=C(/C=N/O)Nc1cccnc1` showed an inhibition of 41.3%. For `O=C1/C(=C/c2cccnc2)SC(=S)N1C1CCS(=O)(=O)C1` (configuration not stated), the inhibition was 32.4%. With `O=C(c1cc(-c2ccc(O)cc2)on1)N1CCc2ccccc2C1` the inhibition was 58.4% (active). In the case of `CCOC(=O)c1ccccc1NC(=O)COc1cc(=O)n(CC)c2ccccc12`, the inhibition is reported as 33.4%. `CCOC(=O)c1cc(-c2ccccc2)n(CCC(=O)N2CCN(c3ccccn3)CC2)c1C` showed an inhibition of 32.7%. For `O=C(NC(Nc1nc2ccc([N+](=O)[O-])cc2s1)(C(F)(F)F)C(F)(F)F)c1ccccc1Cl`, the inhibition was 100% (active). Compound `Cc1ccc(NC(=S)Nc2ccc(Cl)c(Cl)c2)c(OC(F)F)c1` has an inhibition of 45.8%. Work on `COc1ccc(CCNC(=O)CN2CCC(C)CC2)cc1OC` yielded an inhibition of 28.1%. `CCCCCCOc1ccc(OC(=O)c2ccncc2)cc1` showed an inhibition of 14.7%. For `CC1CCCN(CCOCCOc2ccc(Br)cc2Cl)C1` (configuration not stated), the inhibition was 59.5% (active). In the case of `CCOc1cc(CNCc2ccncc2)cc(Br)c1OCc1ccc(F)cc1`, the inhibition is reported as 67.8% (active). In the case of `COc1ccc(NC(=O)N2CCC(CO)(CC3CCCCO3)CC2)c(OC)c1` (configuration not stated), the inhibition is reported as 40.4%. With `COCCCNCCOc1ccc(C(C)(C)c2ccccc2)cc1` the inhibition was 64.7% (active). For `O=C(Nc1nc2c(c(=O)[nH]1)CCCC2)C1CC1`, the inhibition was 31.5%. In the case of `Cc1ccc(Cl)cc1N1CCN(S(C)(=O)=O)CC1`, the inhibition is reported as 33.1%. With `Cc1cc(NC(=O)/C=C/c2ccccc2Cl)no1` the inhibition was 51.1% (active). For `CCC(C(=O)OC)n1cnc2scc(-c3ccc(C)c(C)c3)c2c1=O` (configuration not stated), the inhibition was 98.5% (active). In the case of `CC1=CC2=NC(=O)/C(=C\c3cccn3CCOc3cccc(C)c3)C(=N)N2O1`, the inhibition is reported as 85.1% (active). `CCOc1oc(-c2ccc(OC)cc2)nc1C(F)(F)F` showed an inhibition of 40.6%. For `CC1CCc2nc3sc4c(c3c(N)c2C1)CCCC4` (configuration not stated), the inhibition was 93.2% (active). Compound `CC1CCCN(CCC(=O)c2ccc(Br)cc2)C1` (configuration not stated) has an inhibition of 45.8%. For `Cc1ccn2cc(-c3ccc(NC(=O)c4ccco4)cc3)nc2c1`, the inhibition was 86.5% (active). In the case of `C=CCNC(=S)N/N=C(\C)c1ccccn1`, the inhibition is reported as 90.2% (active). In the case of `CCc1ccc(OCCNC(=O)OCc2ccccc2)cc1`, the inhibition is reported as 57.6% (active). With `Cc1cccc(OC(=O)c2cn(C)nc2C(F)(F)F)c1C` the inhibition was 50.9% (active). Work on `CS(=O)(=O)N(Cc1ccccc1)c1ccc(C(=O)Nc2ccc3c(c2)OCO3)cc1` yielded an inhibition of 36%. `CN1/C(=C\C(=O)c2cccs2)C(C)(C)c2ccccc21` showed an inhibition of 40%. For `Cc1ccc(C(=O)/C=C\C(=O)c2ccc(C)cc2)cc1`, the inhibition was 44.1%. For `CCc1ccc(NCc2nc(-c3ccccc3)no2)cc1`, the inhibition was 57.2% (active). With `CN1CCN(C2=C(Cl)C(=O)C(c3cnc(N4CCCCC4)s3)=C(Cl)C2=O)CC1` the inhibition was 41.3%. `CC(C)NC(=O)c1ccc(COCC(F)(F)F)cc1` gave an inhibition of 36.5%. With `CSc1ccc(/C=C/C(=O)c2ccc(NC(C)=O)cc2)cc1` the inhibition was 75.5% (active). In the case of `O=[N+]([O-])c1cc(S(=O)(=O)N2CCCCCC2)ccc1F`, the inhibition is reported as 86.2% (active). For `CN1CCC(Oc2ccc(Sc3ccccc3)cc2)CC1`, the inhibition was 40.5%. For `CCCCOC(=O)Oc1ccc2c(=O)c(Oc3cc(C)cc(C)c3)coc2c1`, the inhibition was 54.9% (active). `O=S(=O)(CC(CN1CCCC1)N1CCCC1)c1ccc2ccccc2c1` (configuration not stated) gave an inhibition of 30.2%. In the case of `Cc1ccccc1Cn1c(=N)n(CC(=O)c2ccc([N+](=O)[O-])cc2)c2ccccc21`, the inhibition is reported as 53.6% (active). In the case of `COC(=O)N/N=C(\C)c1ccc2ccccc2c1OC(F)F`, the inhibition is reported as 62.3% (active). `Cc1ccc(N/C=C/C(=O)C(C)(C)C)c(O)c1` gave an inhibition of 34.2%. In the case of `O=C(CCN1C(=O)c2ccccc2C1=O)N1CCN(C2c3ccccc3-c3ccccc32)CC1`, the inhibition is reported as 18.1%. In the case of `Cn1c(=O)n(CCCOc2ccc(Cl)cc2)c2ccccc21`, the inhibition is reported as 46.1%. Work on `Cc1cc(C)cc(NS(=O)(=O)c2ccc(NC(=S)NC(=O)c3ccc(Br)o3)cc2)c1` yielded an inhibition of 43.1%. For `Cc1onc(-c2ccccc2Cl)c1C(=O)N1C=CC(C(F)(F)F)=NCC1`, the inhibition was 77.5% (active). With `COC(=O)c1sccc1N/N=C(\C)c1ccc(F)c(Cl)c1` the inhibition was 36%. With `C(=C\c1nc(N2CCCC2)c2ccccc2n1)/c1ccccc1` the inhibition was 91.5% (active). For `CCOc1ccc(/C=C/C(=O)c2ccccc2)cc1OC`, the inhibition was 55.5% (active). In the case of `COc1cc(/C=C(\NC(C)=O)C(=O)Nc2cccc(O)c2)ccc1OC(C)=O`, the inhibition is reported as 42%. Compound `O=C(/C=C/c1cccc([N+](=O)[O-])c1)c1ccco1` has an inhibition of 36%. In the case of `CCCCOc1ccc(CSC2=NCCN2)cc1[N+](=O)[O-]`, the inhibition is reported as 40.1%. With `Cc1nc(N)sc1N=Nc1ccc(Br)cc1` the inhibition was 68.5% (active). In the case of `CC(CCc1ccccc1)NC(=O)c1cc2sccc2n1C` (configuration not stated), the inhibition is reported as 52% (active). With `Clc1ccc(Nc2ccc(NCc3ccccc3)nn2)cc1` the inhibition was 85.7% (active). With `COC(=O)c1ccc(/C=C(\C#N)C(=O)NC(C)c2ccccc2)cc1` (configuration not stated) the inhibition was 43.5%. For `Nc1ccc(Oc2cccc(Oc3ccc(N)cc3)c2)cc1`, the inhibition was 48%. For `O=[N+]([O-])c1ccc(O)c2ncccc12`, the inhibition was 99% (active). With `COc1ccc2nc3oc(C(=O)Nc4ccc(OC)c(OC)c4)cc3cc2c1` the inhibition was 36.3%. In the case of `Cc1cc(C(C)(C)C)cc(S(=O)(=O)Nc2ccc(O)c(C(=O)O)c2)c1C`, the inhibition is reported as 27.8%. `COC(=O)c1c(S(=O)(=O)NCc2ccccc2)sc(C(=O)O)c1C` showed an inhibition of 32.3%. For `CC1CCCCC1NC(=O)/C(C#N)=C/c1ccccc1F` (configuration not stated), the inhibition was 74.2% (active). Work on `COc1ccc(OCCCC(=O)NCC(C)C)cc1` yielded an inhibition of 39.5%. With `CCn1c(C(=O)N2CCc3ccccc3C2)cc2oc3ccccc3c21` the inhibition was 44.5%. Work on `Cc1cccc(C)c1NC(=O)CSc1nc2ccccc2c(=O)[nH]1` yielded an inhibition of 34.6%. With `CC1(C)CC(=O)C2=C(C1)OC(N)=C([N+](=O)[O-])C2c1cccs1` (configuration not stated) the inhibition was 39.2%. Work on `CCCCCCC(=O)N(O)C1CC(=O)N(Cc2ccccc2)C1=O` (configuration not stated) yielded an inhibition of 27.9%. With `C/C(=N\NC(=O)c1csc(C)c1C)c1ccc(Cl)s1` the inhibition was 59.2% (active). Compound `COc1cccc(N2C(=O)C(O)=C(C(C)=O)C2c2ccc(OC)c(OC)c2)c1` (configuration not stated) has an inhibition of 31%. `CCOC(=O)NC1(NCc2ccccc2)Oc2ccccc2O1` gave an inhibition of 38.3%. In the case of `COc1ccnc(N2CCN(c3ccccc3)CC2)c1C#N`, the inhibition is reported as 56.4% (active). For `Cc1ccc(C(C[N+](=O)[O-])c2c(C)[nH]n(-c3ccccc3)c2=O)cc1` (configuration not stated), the inhibition was 82.5% (active). In the case of `Nc1c2c(nc3sc4c(c13)CCCCC4)CCCCC2`, the inhibition is reported as 69% (active). For `Cc1cc(Br)ccc1OCCCCN1CCC(C)CC1`, the inhibition was 60.4% (active).
